# Screen size: about 48,000 compounds; about 13,000 (27%) showed an effect of 50% or more. The list shows a part of the results.
# Tested on: Wolbachia pipientis
# Experiment: Anti-Wolbachia Cell-Based Screen
# Format: functional
# Design: scale not given: in the data most compounds retested in dose-response had high values
# Details: 5 µM
row,SMILES,Percent Effect
1,Cc1nc(N)sc1C(=O)N1CCC(C(O)Cc2ccccc2)CC1 (centres undefined),104.4%
2,CCCNC(=O)NCc1ccccc1NS(=O)(=O)c1ccccc1,1.164%
3,O=C(N[C@@H]1CC[C@@H](n2ccnc2)[C@@H]1O)c1cc2c(s1)CCC2,100.6%
4,Cc1cnn(CC2CCCN2C(=O)c2cnc(-c3ccco3)s2)c1 (centres undefined),107.8%
5,O=C(CCCc1ccccn1)N1CCSC2(CCCCC2)C1,-12.36%
6,Cc1ccc(-c2nc(CNC3CCc4ncnn4C3)co2)c(C)c1 (centres undefined),-0.6319%
7,c1ccc2c3c([nH]c2c1)CN(Cc1cc2n(n1)CCNC2)CC3,-25.6%
8,CO[C@@H]1CO[C@@]2(CCCN(C(=O)N3CCCC3)C2)C1,89.36%
9,CCc1cc(CNC(=O)N2Cc3ccccc3N(C)CC2C)[nH]n1 (centres undefined),5.505%
10,COC(=O)C(NC(=O)COC1CCCCC1)c1ccccc1 (centres undefined),3.192%
11,O=C(c1ccco1)N1CCCC2(CN(Cc3ccoc3)CCO2)C1 (centres undefined),-2.684%
12,NC(=O)N1CCC2(CC1)CN(c1ncccn1)CCO2,-107.3%
13,COc1ccccc1NC(=O)CC(C)NCc1scnc1C (centres undefined),-14.83%
14,CCN1CCC(N2CCC(C(=O)N(C)C)CC2)CC1.O=C(O)C(F)(F)F.O=C(O)C(F)(F)F,104.7%
15,CNC(=O)[C@@H](c1ccccc1OC)N1CCC[C@H]1C(=O)N1CC[C@@H](O)C1.Cl,4.858%
16,CC(C)Nc1nc2c(cc1C(=O)O)CCN(Cc1ccsc1)CC2.O=C(O)C(F)(F)F.O=C(O)C(F)(F)F,98.93%
17,Cc1cnn(C2CN(Cc3noc(C4CC4)n3)C2)c1,-0.9556%
18,C1CCC(c2nn3c(C4CCCO4)nnc3s2)C1 (centres undefined),94.06%
19,O=C(c1cnccn1)N1CCC(Cc2cnc3[nH]ccc3c2)CC1,109.1%
20,CCN(CC)C(=O)[C@@H]1C[C@@H](n2cc(-c3ccccn3)nn2)CN1,-7.154%

row,SMILES,Percent Effect
1,COc1ccc(-c2noc([C@@H]3C[C@@H](O)CN3C3CCOCC3)n2)cc1,13.77%
2,CC(C)(C)C(O)CN1CCN(Cc2cccc(C#N)c2)CC1 (centres undefined),-1.667%
3,O=C(O)C(F)(F)F.O=C1CC[C@]2(CC[C@@H](NCc3ccoc3)CC2)N1,-19.54%
4,Cc1ccc(-c2cc(CNC(=O)N3CCOC(C)C3)on2)cc1 (centres undefined),-4.045%
5,CNC(=O)CCc1cc(C)nc(C2CCN(C(=O)CN(C)C)CC2)c1,154.4%
6,CC(=O)N1N=C(c2ccccc2)OC1C(=O)NCCc1ccc(C)cc1 (centres undefined),114.7%
7,Br.Cn1nccc1CN1CCOC(c2cccc(-c3cncnc3)n2)C1 (centres undefined),91.95%
8,CN(C)C(=O)CN1CCC2(CCCN(Cc3ccsc3)C2)C1=O (centres undefined),-8.794%
9,Cc1ccc(S(=O)(=O)N2CCC(N3CCCCC3)CC2)cc1C,2.331%
10,O=C(O)C(F)(F)F.O=C([C@@H]1COC[C@H]2CN(CC3CC3)C[C@H]21)N1CCC(F)CC1,-0.2992%
11,Cc1[nH]ccc1C(=O)N1CCN(C)C2(CCC(=O)N(C)CC2)C1 (centres undefined),98.32%
12,Cc1nc(C)n(CC2CCCN2CC(=O)Nc2ccnn2C(C)C)n1 (centres undefined),-5.093%
13,O=C1CC[C@H]2[C@H](CCN2C(=O)C2CCCO2)N1CCN1CCCC1 (some centres undefined),13.58%
14,CS(=O)(=O)N1C[C@@H]2COC[C@]2(COCC(=O)N2CCCC2)C1,114.9%
15,COc1ccc(CN2C[C@@H](CN(C)C)[C@@H](CO)C2)cc1OC,17.76%
16,CCS(=O)(=O)CCCN1CCSCC1c1ccc(Cl)cc1 (centres undefined),4.065%
17,CN(C)CC1CSCCCN1C(=O)c1cccc(C(F)(F)F)c1 (centres undefined),90.72%
18,O=C1NCC[C@]12CN(Cc1ccoc1)C[C@H]2c1ccccc1,-11.19%
19,O=C(NCc1cc(N2CCOCC2)ncn1)c1cccc(CO)n1,-9.818%
20,OCC1(O)CCN(c2ncccc2C(F)(F)F)CC1,1.862%

row,SMILES,Percent Effect
1,Cc1ccoc1CNCc1nnc2n1CCCC2C(F)(F)F (centres undefined),-14.27%
2,CSc1cc2c(cc1NC(=O)NCC(=O)N(C)C)OCCO2,-7.029%
3,Cc1ncnc(NC(CC(C)(C)C)c2cccnc2)c1C (centres undefined),-0.1537%
4,CCN(CC(=O)NC)C(=O)Cc1csc(C(C)C)n1,-3.04%
5,CCN1C[C@H]2C3(CCN(S(=O)(=O)CC)CC3)CC[C@@]2(C(=O)N(C)C)C1.O=C(O)C(F)(F)F,-7.289%
6,Cc1ccccc1C(=O)N1C[C@@H](O)[C@H](N2CCOCC2)C1,137.5%
7,CCN(CCOc1ccc(F)cc1)C(=O)c1ccncc1Cl,2.739%
8,O=C(NCc1ccncc1)c1nc2c(o1)CN(C(=O)c1cccnc1)C2.O=C(O)C(F)(F)F.O=C(O)C(F)(F)F,0.8995%
9,O=C(Nc1cnc2n1CCCC2)c1cccc(OCC(F)(F)F)c1,-7.584%
10,CCN1CCC(CNS(=O)(=O)N2CCc3ccccc3C2)C1 (centres undefined),5.13%
11,CN1CCN(C(=O)NC2CC2)Cc2cccnc21.O=C(O)C(F)(F)F,-1.72%
12,COc1cc(N2CCC(c3nccn3Cc3ccccc3)CC2)ncn1,-9.757%
13,CCNS(=O)(=O)c1ccc2c(c1)c(=O)n(CC)c(=O)n2CC,90.08%
14,CC(C)CO[C@@H]1CC[C@H]2[C@H]1OCCN2S(=O)(=O)C1CC1,103.9%
15,O=C(O)C(F)(F)F.O=S(=O)(N[C@@H]1CCO[C@]2(CCN(CC3CCOCC3)C2)C1)C1CC1,-3.129%
16,Cc1cc(C)c(CNC(=O)N2CCCC2C(N)=O)c(=O)[nH]1 (centres undefined),4.239%
17,O=C(C[S+]([O-])C1CCCC1)NCCOc1cccc(Cl)c1 (centres undefined),-1.497%
18,CN(CCOCC1CC1)C(=O)Nc1ccc([S+](C)[O-])c(F)c1 (centres undefined),94.49%
19,Cc1ccccc1CN1CCNC(=O)C1CC(=O)NCC1CCCCC1 (centres undefined),13.06%
